The values that follow come from PubChem BioAssay AID651710 (Broad Institute, 2012).

Screen size: about 360,000 compounds; about 1,600 (0.44%) were called active. Shown is part of a subset that was picked to be rich in actives. A number with no mark means an inactive call.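 Rule for the calls: active = every replicate showing at least 50% inhibition; inconclusive = mean inhibition at least 50% but not in every replicate; inactive = the rest.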

In the test the target is DNA repair protein RAD52 homolog (Homo sapiens) (UniProt P43351). As to the kind of experiment: RAD52 DNA annealing inhibitors, primary screen, biochemical, FRET, single point, set 2 (AID 651710). Conditions: recombinant RAD52 DNA annealing, FRET fluorescence; at 18.7 µM; stronger effect = higher value.
Sequence of DNA repair protein RAD52 homolog (Homo sapiens) (P43351 whole entry, looked up): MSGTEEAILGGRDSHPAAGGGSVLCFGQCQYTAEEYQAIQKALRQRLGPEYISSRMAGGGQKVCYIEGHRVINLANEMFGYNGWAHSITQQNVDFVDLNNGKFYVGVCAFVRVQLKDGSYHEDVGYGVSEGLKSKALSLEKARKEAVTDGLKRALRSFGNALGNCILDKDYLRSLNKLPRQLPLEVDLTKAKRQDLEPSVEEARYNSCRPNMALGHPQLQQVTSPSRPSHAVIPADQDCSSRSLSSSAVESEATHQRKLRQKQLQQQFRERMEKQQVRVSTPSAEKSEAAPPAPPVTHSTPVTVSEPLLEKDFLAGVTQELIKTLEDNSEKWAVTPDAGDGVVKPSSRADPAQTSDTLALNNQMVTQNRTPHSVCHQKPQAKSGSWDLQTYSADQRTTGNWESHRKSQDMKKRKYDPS
Consider `CCCCCCCCCCCCn1ccc(=N)cc1`, for which the inhibition was 50% (active).

With `O=c1[nH]c2ccccc2n1C1CCN(C(c2ccccc2)c2nnnn2Cc2ccccc2)CC1` (stereo not given), the inhibition is -11.7%.

On to `O=C(Cc1ccncc1)N1CCCCN2[C@@H](CO)[C@H](c3ccc(C#CC4(O)CCCC4)cc3)[C@@H]2C1`, for which the inhibition was -1.57%.

Take `O=C(Cc1ccncc1)N1CCCCN2[C@H](CO)[C@@H](c3ccc(C#CC4(O)CCCC4)cc3)[C@H]2C1`: the inhibition was 1.26%.

`OC[C@@H]1[C@H]2c3ccccc3NC[C@H]2N1Cc1cccnc1`: the inhibition is 0.281%.

Turning to `CCOc1cccc(=NC2CCCCC2)c2c(C)[nH]c(C)c12`, the inhibition is 79.1% (active).

As to `COc1ccc(C#Cc2ccc([C@H]3[C@H](CO)N4CCCCN(C(=O)Cc5ccccc5)C[C@@H]34)cc2)cc1`, the inhibition is -26.3%.

Consider `C[N+]1(C)CCOC(O)(c2ccc(-c3ccc(C4(O)C[N+](C)(C)CCO4)cc3)cc2)C1` (stereo not given), for which the inhibition was 70.8% (active).

Take `N#Cc1cccc(-c2ccc([C@H]3[C@@H](CO)N4CCCCN(C(=O)Cc5cccnc5)C[C@@H]34)cc2)c1`: the inhibition was -17%.

As to `COc1cccc(-c2ccc([C@H]3[C@H]4CN(C(=O)Cc5ccncc5)CCCCN4[C@H]3CO)cc2)c1`, the inhibition was -63.8%.

For the compound `O=C(Cc1cccnc1)N1CCCCN2[C@@H](CO)[C@H](c3ccc(C#CC4CCCC4)cc3)[C@@H]2C1`, the inhibition was 11.6%.

For the compound `O=C(O)[C@H]1[C@H](CO)[C@H]2Cn3c(ccc(-c4ccccc4F)c3=O)[C@@H]1N2C(=O)c1cccnc1`, the inhibition is 6.1%.

Turning to `C[C@@H]1CN([C@H](C)CO)C(=O)CCCn2cc(nn2)CO[C@@H]1CN(C)C(=O)Oc1cccc2ccccc12`, the inhibition was -6.69%.

On to `COC(=O)[C@H]1[C@H](CO)[C@H]2Cn3c(ccc(C4=CCCC4)c3=O)[C@@H]1N2C(=O)CC1CC1`, for which the inhibition is -4.86%.

Regarding `COc1c(O)ccc2c1-c1c3c(cc4c1C(C2)N(C)CC4)OCO3` (stereo not given), the inhibition is 6.1%.

Turning to `Clc1ccc([C@@H]2CC3CCC2N3)cn1` (stereo not given in full), the inhibition was -8.46%.

For the compound `CC1=CC(=Cc2sc3ccccc3[n+]2C)C=C(C)O1`, the inhibition was 60.3% (active).

As for `COC1=C[C@@H]2[C@@H]3Cc4ccc(OC)c(O)c4[C@]2(CCN3C)CC1=O`, the inhibition is -9.71%.

As to `O=C(Cc1ccccc1)N1CCCCN2[C@H](C1)[C@H](c1ccc(C#CC3(O)CCCC3)cc1)[C@@H]2CO`, the inhibition was -14.9%.

For `O=C(Cc1ccncc1)N1CCCCN2[C@@H](CO)[C@H](c3ccc(-c4ccncc4)cc3)[C@@H]2C1`, the inhibition was -1.75%.

For `COc1ccc2c(c1)[C@@]13CCCCC1[C@@H](C2)NCC3` (stereo not given in full), the inhibition was -7.04%.

Regarding `O=C(NC[C@@H]1CC[C@H]2NC[C@H]2O1)C1CCCC1`, the inhibition was -11.1%.

With `COc1ccc2c(c1O)-c1cccc3c1[C@@H](C2)N(C)CC3`, the inhibition was 60.5% (active).

On to `O=C(O)[C@H]1[C@H](CO)[C@H]2Cn3c(cccc3=O)[C@@H]1N2C(=O)c1ccccc1`, for which the inhibition was 2.96%.

With `CCC(C)NC1(c2ccccc2)CCCCC1` (stereo not given), the inhibition was -8.77%.
